7 compounds from PubChem BioAssay can be followed below.

A short description of experiment [1]: EMT-state selective cytotoxicity in co-culture – imaging, PC-3E GFP, TEM4-18 mCherry, primary screen (AID 1345086;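 active means compounds killing one labelled cell type while sparing the other, by normalised counts and ratio limits, not self-fluorescent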;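 on all read-outs here: cells exposed to compound for 72 h before imaging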;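 on red/green cell ratio (normalised): normalised mesenchymal count divided by normalised epithelial count so high means epithelial killing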). As to conditions: PC-3E GFP / TEM4-18 mCherry co-culture, imaging cell counts, at 1 µM; for red/green cell ratio (normalised): actives lie on both sides, counts scaled to control wells, 1 = unselective.
Experiment [2] in a line: viability loss with induced miR-34 in A549 – imaging, A549 dox-inducible miR-34, nuclei and caspase counts, primary screen (AID 1347080;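 active means compounds whose cell count with miR-34 switched on is under 0.7 times the count with it off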). As to conditions: A549 miR-34 inducible, Hoechst nuclei count, 48 h.
The nature of experiment [3]: MELAS cybrid and Rieske KO viability enhancers – cell-based, MELAS cybrids, Rieske KO mouse fibroblasts, CellTiter-Glo, primary screen (AID 1508586;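 active means mean z-score across replicates of 1.96 or higher in either the MELAS or the Rieske mutant cell line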;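 further: z relative to plate mean and SD of compound and empty wells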). As to conditions: low glucose. (In general: Cellular ATP, detected with luciferase, serves as a proxy for viable cell number.)
The target in experiment [4] is NAD(+) hydrolase SARM1 (Homo sapiens) (UniProt Q6SZW1). The experiment in a line: blocking NAD cleavage by SARM1 SAM-TIR – cell lysate, NAD-Glo luminescence (AID 1508614;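 active means compound whose remaining NAD level is above about 45 nM, limit read from the data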). As to conditions: SAM-TIR HEK293T lysate NADase, at 1 µM, stronger effect = higher value.
Sequence of NAD(+) hydrolase SARM1 (Homo sapiens) (Q6SZW1 whole entry, looked up): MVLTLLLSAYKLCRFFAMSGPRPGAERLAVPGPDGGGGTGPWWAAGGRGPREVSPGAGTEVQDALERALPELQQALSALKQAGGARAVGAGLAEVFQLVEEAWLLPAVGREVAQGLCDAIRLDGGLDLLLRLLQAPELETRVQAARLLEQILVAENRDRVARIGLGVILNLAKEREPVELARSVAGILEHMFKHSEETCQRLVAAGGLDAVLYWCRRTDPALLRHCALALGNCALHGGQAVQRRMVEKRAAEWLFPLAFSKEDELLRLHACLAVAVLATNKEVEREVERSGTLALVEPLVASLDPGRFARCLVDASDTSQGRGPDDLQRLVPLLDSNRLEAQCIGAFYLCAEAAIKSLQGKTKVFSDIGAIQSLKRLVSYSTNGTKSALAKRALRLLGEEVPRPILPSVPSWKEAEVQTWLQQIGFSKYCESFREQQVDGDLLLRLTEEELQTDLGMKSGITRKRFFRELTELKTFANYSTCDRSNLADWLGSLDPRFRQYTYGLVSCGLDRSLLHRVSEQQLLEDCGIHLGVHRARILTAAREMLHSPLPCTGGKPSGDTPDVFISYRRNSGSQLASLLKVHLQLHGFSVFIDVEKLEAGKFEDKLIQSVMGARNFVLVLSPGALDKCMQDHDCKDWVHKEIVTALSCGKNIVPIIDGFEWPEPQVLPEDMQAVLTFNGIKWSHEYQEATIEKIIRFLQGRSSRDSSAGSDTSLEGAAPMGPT
The nature of experiment [5]: P. berghei load reduction in hepatocytes – cell-based, HepG2, luciferase luminescence, HepG2 viability, primary screen (AID 624349; in the data active means parasite load remaining mostly below about 12%, no sharp cut-off; inactive means mostly above about 10%;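 further: 100% = mean of DMSO negative control wells on the same plate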). Conditions: P. berghei liver stage in HepG2, luciferase luminescence, concentration not given here; parasite load remaining: stronger effect = lower value; viability: measured here: HepG2 viability without parasites.
Experiment [6] in a line: compounds altering circadian rhythm period length – cell-based, LOPAC library, luminescence reporter (AID 2774).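 Further: values are relative to mean of DMSO wells on each plate.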 Conditions: circadian reporter cells, at 7 µM, actives lie on both sides.
The test system of experiment [7] is Hepatitis C virus NS3 helicase. The experiment in a line: blockers of NS3h binding to ssDNA – biochemical, fluorescence polarization, LOPAC1280 library, primary screen (AID 687035; in the data active means inhibition above about 37%). As to conditions: Purified HCV NS3 helicase, Cy5-dT15 ssDNA binding fluorescence polarization; stronger effect = higher value; concentration not given here. Background: In fluorescence polarisation assays a small probe gives low polarisation when free and higher when bound to something large.

Experiment [8] is described as follows: compounds altering Cy5-DNA-NS3h complex signal – biochemical, LOPAC1280, artefact control for HCV NS3 helicase inhibitor project (AID 687037). Conditions: Cy5-DNA-NS3h complex fluorescence interference counterscreen. On the technique in general: The purpose of a counterscreen is to sort out artefacts and off-target activity.
Experiment [9] is described as follows: blockers of cellular phospholipid synthesis – cell-based, LOPAC library, screen 4, primary screen (AID 1347384). As to conditions: animal cells, phospholipid biosynthesis inhibition screen; at 10 µM.
Experiment [10] can be described thus: galactose survival enhancers in mitochondrial complex I cybrids – cell-based, galactose medium, ATP luminescence, primary screen (AID 1645843;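 active means z-score of at least 1.8 in each of two replicates, scored against plate mean and spread of sample wells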;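 further: positive z means more ATP and so rescue of galactose-driven cybrid death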). As to conditions: complex I mutant cybrid cells, 72 h, stronger effect = higher value.
For experiment [11], the target named is Mitogen-activated protein kinase 7 (Homo sapiens) (UniProt Q13164). The experiment in a line: Gal4-ERK5 driven luciferase induction – cell-based, HTS, primary screen (AID 1508626;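 active means luciferase signal above three times the same-plate solvent-only control wells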;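 further: luciferase driven by Gal4-ERK5 fusion binding five Gal4 sites before minimal TATA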). As to conditions: HeLa Gal4-ERK5 transactivation, 18 h, at 5 µM, stronger effect = higher value.
Sequence of Mitogen-activated protein kinase 7 (Homo sapiens) (Q13164 whole entry, looked up, the tested form may be a part): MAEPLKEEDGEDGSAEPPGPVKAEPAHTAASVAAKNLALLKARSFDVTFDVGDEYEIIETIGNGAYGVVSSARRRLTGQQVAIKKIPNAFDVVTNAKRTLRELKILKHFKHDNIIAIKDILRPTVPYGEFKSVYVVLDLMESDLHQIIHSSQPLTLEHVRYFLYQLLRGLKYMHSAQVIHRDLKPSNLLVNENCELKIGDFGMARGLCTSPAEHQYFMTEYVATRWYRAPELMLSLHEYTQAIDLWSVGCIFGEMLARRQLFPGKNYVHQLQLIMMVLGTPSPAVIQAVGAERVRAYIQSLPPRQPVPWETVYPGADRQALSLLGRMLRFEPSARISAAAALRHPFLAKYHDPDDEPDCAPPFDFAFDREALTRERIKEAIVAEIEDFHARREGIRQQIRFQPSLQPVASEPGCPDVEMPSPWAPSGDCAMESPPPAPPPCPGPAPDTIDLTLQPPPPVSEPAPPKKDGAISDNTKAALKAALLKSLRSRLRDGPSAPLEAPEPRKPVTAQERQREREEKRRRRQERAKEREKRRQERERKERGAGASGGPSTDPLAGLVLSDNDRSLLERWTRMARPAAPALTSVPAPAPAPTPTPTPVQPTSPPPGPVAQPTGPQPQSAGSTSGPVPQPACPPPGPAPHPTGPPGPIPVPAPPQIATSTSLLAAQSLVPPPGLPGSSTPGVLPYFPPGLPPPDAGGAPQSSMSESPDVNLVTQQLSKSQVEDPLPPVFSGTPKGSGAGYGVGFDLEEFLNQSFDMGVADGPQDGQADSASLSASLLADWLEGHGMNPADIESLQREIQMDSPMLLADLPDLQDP
A short description of experiment [12]: blockers of polyQ-driven CASP3 activation – cell-based (AID 1583). As to conditions: polyglutamine-induced caspase-3 activation, cell assay; stronger effect = higher value;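 tested at 10 µM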.
Experiment [13] is described as follows: yeast 75Q aggregation reduction – 75Q-TubU reporter (AID 1593). As to conditions: Yeast 75Q polyglutamine aggregation reporter.
The nature of experiment [14]: restoration of touch response, mutant HTT neurons – whole organism, C. elegans mechanosensory neurons, N-terminal huntingtin (AID 1599). Conditions: C. elegans polyQ-huntingtin mechanosensory neurons, stronger effect = higher value.
The nature of experiment [15]: blockers of cytochrome c efflux from mitochondria – biochemical, purified mitochondria (AID 1603).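 Further: mouse liver mitochondria challenged with calcium chloride; signal normalized to the plate average as 100%.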 As to conditions: stronger effect = lower value.
Experiment [16] can be described thus: polyglutamine aggregate formation blockers (AID 1604). Conditions: polyglutamine-induced protein aggregation inhibition assay; stronger effect = higher value; tested at 2.5 µM.
A short description of experiment [17]: glutamate transport activators, MN-1 cells, MN-1 cell line (AID 1612).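 Further: tested at 1 µM final; 0% = mean of DMSO vehicle wells on each plate; positive means more glutamate uptake than control and negative means less.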 As to conditions: MN-1 motor neuron cells, stronger effect = higher value.
Experiment [18] can be described thus: 75Q-TubH aggregate inhibition, S. cerevisiae, yeast (AID 1616). As to conditions: S. cerevisiae 75Q-TubH polyglutamine aggregation suppression; stronger effect = higher value.
The mark [19] stands for this setting: measured here: epithelial PC-3E GFP cell survival.
The mark [20] stands for this setting: measured here: mesenchymal TEM4-18 mCherry cell survival.
[21] abbreviates: stronger effect = lower value, cell number ratio, induced over uninduced.
[22] abbreviates: measured here: relative caspase fold change +Dox/-Dox.
Where [23] appears, read: measured here: total cells with miR-34 induction, stronger effect = lower value.
[24] abbreviates: measured here: total cells without miR-34 induction.

Several values for one entry are separate records, joined by “and”; a condition that tells them apart may be missing. Equal values may be shown once. For some assays here: Measured potencies and affinities stand elsewhere. Activity calls are given as the source filed them. Unless noted, how the calls were made is not given here.

For the compound `CC1=CC(=O)NS(=O)(=O)O1`, the red/green cell ratio (normalised) in [1] is 1.16 (inactive). Further, the normalised cell number in [1] (setting [19]) was 0.89; in experiment [1] (setting [20]), 1.03. For the same compound, the fold change was 0.852 (inactive) and 0.934 (inactive) in experiment [2] (setting [21]); 0.799 and 0.672 in experiment [2] (setting [22]). In addition, the cell count is 7390 and 8400 in experiment [2] (setting [23]); 8680 and 8990 in [2] (setting [24]). Besides, the z-score in experiment [3] (MELAS cybrid survival, CellTiter-Glo 48 h, stronger effect = higher value) is -0.393 (inactive); in experiment [3] (Rieske KO mouse fibroblast survival, CellTiter-Glo 72 h), -0.0842. Also, in experiment [4], the remaining NAD is 10 nM (inactive).
With `COc1cccc2c1C(=O)c1c(O)c3c(c(O)c1C2=O)C[C@@](O)(C(=O)CO)C[C@@H]3OC1C[C@H](N)[C@H](O)[C@H](C)O1` (stereo not given in full), the parasite load remaining in experiment [5] was 18.8% (inactive). Moreover, in experiment [5], the viability (in general, a read-out of living cells in per cent, often relative to untreated cells) amounted to 53.1%. Besides, in experiment [1], the red/green cell ratio (normalised) is 2.27 (inactive). Also, the normalised cell number in experiment [1] (setting [19]) turned out to be 0.17; in experiment [1] (setting [20]), 0.39. Also, the fold change in experiment [2] (setting [21]) was 0.907 (inactive); in experiment [2] (setting [22]), 1.04. Besides, the cell count in experiment [2] (setting [23]) came out at 1130; in experiment [2] (setting [24]) it was 1250.
`COc1cc([C@@H]2c3cc4c(cc3[C@H](O)C3COC(=O)[C@@H]32)OCO4)cc(OC)c1OC` (stereo not given in full): the period change in experiment [6] was 0.2 h (inactive). Besides, the inhibition (usually the change of the read-out against control, counted positive when it falls) in experiment [7] is -3% (inactive). The fluorescence ratio (interference) in experiment [8] is 1 (inactive). In experiment [1], the red/green cell ratio (normalised) is 1.07 (inactive). Further, the figures for the normalised cell number in experiment [1] (setting [19]) and in experiment [1] (setting [20]) were 0.17 and 0.18, respectively. The fold change was 0.98 (inactive) in experiment [2] (setting [21]) and 1.04 in experiment [2] (setting [22]). For the same compound, the cell count turned out to be 1670 in [2] (setting [23]) and 1710 in experiment [2] (setting [24]). Moreover, in experiment [9], the call was inactive. Also, the z-score in experiment [10] was -0.545 (inactive).
In the case of `O=C(O)C1=CC(=C(c2ccc(O)c(C(=O)O)c2)c2ccc(O)c(C(=O)O)c2)C=CC1=O`, in experiment [6], the period change is -0.145 h (inactive). Also, the inhibition in [7] was 96% (active). Moreover, the fluorescence ratio (interference) in experiment [8] was 1 (inactive). Besides, the red/green cell ratio (normalised) in experiment [1] is 1.1 (inactive). Moreover, the figures for the normalised cell number in experiment [1] (setting [19]) and in experiment [1] (setting [20]) were 1.19 and 1.31, respectively. For the same compound, the fold change in [2] (setting [21]) was 1.06 (inactive); in experiment [2] (setting [22]) it was 1.49. Besides, the results for the cell count in experiment [2] (setting [23]) and in experiment [2] (setting [24]) were 8760 and 8290, respectively. In [9], the compound was called inactive. Further, in experiment [11], the luciferase signal is 12 AU (inactive). Besides, in [10], the z-score is 5.43 (active).
For the compound `CO[C@@]12[C@@H]3NC3CN1C1=C(C(=O)C(N)=C(C)C1=O)[C@@H]2COC(N)=O` (stereo not given in full), in experiment [12], the inhibition was -29.8%. Moreover, in experiment [13], the score was found to be 2. Further, in experiment [14], the rescue above control was 0. For the same compound, the cytochrome c release ratio in experiment [15] amounted to 1. In experiment [16], the inhibition of aggregation was found to be 29.2%. Moreover, the glutamate uptake change in experiment [17] was determined as 0.5%. This compound yielded an aggregation suppression score in experiment [18] of 1.38. Further, the parasite load remaining in experiment [5] is 0.12% (inactive). This compound also came in with a viability in experiment [5] of 22.5%. Besides, in [1], the red/green cell ratio (normalised) is 1.09 (inactive). The normalised cell number is 1.03 in [1] (setting [19]) and 1.13 in experiment [1] (setting [20]). The values for the fold change in experiment [2] (setting [21]) and in experiment [2] (setting [22]) were 0.986 (inactive) and 0.958, respectively. In addition, the cell count in experiment [2] (setting [23]) worked out at 1840; in [2] (setting [24]), 1870.
Regarding `N=C(N)SCCN`, the period change in [6] was -0.04 h (inactive). Moreover, the inhibition in experiment [7] is -3% (inactive). Besides, in [8], the fluorescence ratio (interference) was 1 (inactive). Moreover, the red/green cell ratio (normalised) in [1] was 0.88 (inactive). Also, the normalised cell number in experiment [1] (setting [19]) was determined as 1.12; in experiment [1] (setting [20]), 0.98. The fold change in [2] (setting [21]) was 0.958 (inactive) and 1.11 (inactive); in experiment [2] (setting [22]), 2.51 and 0.757. The cell count is 9240 and 6110 in experiment [2] (setting [23]); 9640 and 5490 in [2] (setting [24]). The compound was called inactive in experiment [9]. Besides, in experiment [11], the luciferase signal was 96 AU (inactive). Further, in experiment [10], the z-score is -0.855 (inactive).
Consider `C[C@]12CCC(=O)C=C1[C@@H]1C[C@@H]1C1C2CC[C@@]2(C)C1[C@@H]1C[C@@H]1[C@@]21CCC(=O)O1` (stereo not given in full), for which the red/green cell ratio (normalised) in experiment [1] was 0.65 (inactive). In addition, the normalised cell number was 1.4 in experiment [1] (setting [19]) and 0.91 in experiment [1] (setting [20]). Also, the values for the fold change in experiment [2] (setting [21]) and in experiment [2] (setting [22]) were 1.02 (inactive) and 0.868, respectively. For the same compound, the results for the cell count in [2] (setting [23]) and in experiment [2] (setting [24]) were 7990 and 7840, respectively.
